# PLK1 PBD inh: PLK1 (human) polo-box domain binding inhibition | P53350 | Plk1 PBD binding of FITC phosphopeptide, fluorescence polarization | Potency, µM, inactives show max response, negative = inhibition, usual class: inhibitors | hit rate 2.8% among 360,000 | AID 720504; note: potency is the fitted concentration of half-maximal effect; series mostly up to about 57 µM; nearly all actives have a fitted effect of over 65% in size
# Sfp PPTase inh: blocks B. subtilis Sfp PPTase activity | Q9F4F7 | Biochemical Sfp PPTase activity, qHTS | Potency, µM, for inactives: largest response in the series, negative = inhibition, most hits filed as inhibitors | hit rate 3.5% among 310,000 | AID 1490;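 note: the enzyme is Sfp with the accession as filed and its product quenches rhodamine fluorescence; potency is the fitted concentration of half-maximal effect; 0% = enzyme reaction without inhibitor and -100% = no enzyme wells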
#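 Step 1, compound plus 15 nM Sfp-PPTase, 15 min, room temperature. Step 2, add rhodamine-CoA (5 uM) and BHQ-2-YbbR (12.5 uM). Step 3, read 525/598 nm fluorescence at 0 and 30 min.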
# G9a inh: blocks human histone lysine methyltransferase G9a; Q96KQ7; AID 504332; Potency, µM (titrated, usually from 102 µM), without a hit: top-dose activity, negative = inhibition, hits mostly inhibitors; hit rate 8.8% among 350,000; G9a H3K9 monomethylation, AlphaScreen, 2 h; note: potency is the fitted concentration of half-maximal effect; nearly all actives have a fitted effect of over 75% in size
# Target sequence (Q96KQ7 913-1193 limits assumed): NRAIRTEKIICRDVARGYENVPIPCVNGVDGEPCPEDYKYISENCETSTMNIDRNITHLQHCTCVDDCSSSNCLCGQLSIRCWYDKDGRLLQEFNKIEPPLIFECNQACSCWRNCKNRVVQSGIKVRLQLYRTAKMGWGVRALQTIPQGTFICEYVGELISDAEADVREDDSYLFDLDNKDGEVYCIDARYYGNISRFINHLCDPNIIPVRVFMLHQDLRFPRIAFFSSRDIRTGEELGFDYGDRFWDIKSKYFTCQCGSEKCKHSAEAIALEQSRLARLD
#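 Quantitative HTS format: methyltransferase activity on a biotin-tagged H3K9 peptide is measured by AlphaScreen, using a rabbit anti-monomethyl-H3K9 antibody with streptavidin donor and anti-IgG acceptor beads. Final levels are 20 nM enzyme, 500 nM peptide, 20 uM SAM; 2 h RT.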
# CCT chaperon mod: cytosolic chaperonin activity modulation. hit rate 0.3% among 360,000. purified chaperonin ATPase assay, HTRF ADP detection, 30 min. AID 651819. activity change, % (test concentration not listed), hits read low; in the data active = activity change below about -30%
#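 First, chaperonin was dispensed at 40 nM or 20 nM final depending on batch activity. Next, compounds were pinned at 76 uM and ATP added at 10 uM. After 30 min at 37 °C, ADP detection reagents ran 30 min at ambient temperature.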
# MmCpn inh: blocks the Methanococcus maripaludis chaperonin Mm-Cpn | purified Mm-Cpn ATPase, ADP Transcreener TR-FRET | Potency, µM (highest dose often 76.9 µM), for the others: at the highest dose activity, negative = inhibition, most hits filed as inhibitors | hit rate 0.031% among 330,000 | AID 504842; note: potency is the fitted concentration of half-maximal effect; nearly all actives have a fitted effect of over 80% in size
#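 Quantitative HTS used 25 nM Mm-CPN and 10 uM ATP in magnesium/KCl Tris buffer, pH 7.4, with 1 mM DTT. Hydrolysis ran 30 min at 37°C; ADP was read by HTRF.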
# VDR inhibitor: vitamin D3 receptor (human) inhibition; P11473; VDR-SRC2-3 peptide fluorescence polarization, 2 h; Potency, µM, inactives show max response, negative = inhibition, hits mostly inhibitors; hit rate 0.93% among 400,000; note: potency is the fitted concentration of half-maximal effect
#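 Signal is fluorescence polarization, reporting how far test compounds block the interaction of VDR with the SRC2-3 coregulator peptide after a 2 h room-temperature incubation.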
# * marks the source's active call; other numbers are inactive results; ? = inconclusive; . = not tested or not shown; [ ] = remark or other dose. Rows were chosen to be rich in hits. Some 10% of all compounds tested hit in one or more screens of this group. Unless noted, calls come from the whole dose curve; as a rule, active = well fitted curve in the direction sought with a large enough effect; inconclusive = small, poorly fitted or top-dose-only effect, or another doubt; inactive = no such curve, though single readings can be large; an effect the other way counts as inactive or inconclusive. Unless noted, % is set by controls: 0 for no effect and ±100 for the full control effect.
SMILES,PLK1 PBD inh,Sfp PPTase inh,G9a inh,CCT chaperon mod,MmCpn inh,VDR inhibitor
Cc1ccsc1/C=N/NC(=O)c1ccccn1,3.2%,56.2µM*,3.98µM*,-3.3,1.8%,-12.3%
COc1ccc(-n2c(SCC(=O)C(C)(C)C)nc3c(sc(=S)n3-c3ccccc3)c2=O)c(OC)c1,3.77µM*,3.55µM*,1.26µM*,0.5,-3.7%,31.6µM*
Cc1ccc(O)c(-c2n[nH]c3c2C(c2ccc(F)cc2)N(Cc2ccco2)C3=O)c1 (stereo not given),.,.,-31.5%[59 µM],.,.,-11.0%
CC(C)c1ccccc1NC(=O)COC(=O)/C=C/c1cccc([N+](=O)[O-])c1,15µM*,-2.3%,4.9%,-0.2,0.3%,?
COc1ccc(C(=O)c2c(N)c(C(=O)Nc3ccccc3Cl)c3ccccn23)cc1,.,.,1.9%[59 µM],.,.,13.9%
Cc1ccc(S(=O)(=O)N2CCOCC2)cc1NC(=O)CNCc1cccnc1,-0.5%,?,3.55µM*,0.7,-0.3%,-25.9%
Cc1ccc(-c2n[nH]c(=S)n2/N=C/C=C/c2ccccc2[N+](=O)[O-])cc1,-20.8%,?,0.282µM*,-2.1,0.3%,-8.3%
Cc1c(Cl)cccc1N1CC(C)(C)C1=O,26.7µM*,15.2%,6.7%,3.0,-0.8%,-14.4%
COc1cc([N+](=O)[O-])ccc1NC(=S)Nc1cccc(C(=O)O)c1,?,?,10µM*,0.1,-3.4%,-29.3%
COCCN(CCOC)c1ncc(Cl)c(C(=O)c2c(C)cc3ccccn23)n1,1.5%,0.7%,39.8µM*,-2.5,0.6%,-12.7%
Cc1ccc(OCCCCn2ccnc2)c([N+](=O)[O-])c1,-14.7%,56.2µM*,.,-2.6,-0.5%,-14.6%
O=C1c2cccc3c(O)ccc(c23)C(=O)N1c1ccc(Cl)cc1,4.74µM*,?,44.7µM*,0.6,-19.8%,37.9%
COc1ccc(-c2cc(C(=O)O)n(Cc3ccccc3)n2)cc1,.,.,9.3%[59 µM],.,.,-2.6%
CC(C)NC(=O)COc1ncnc2sccc12,-4.5%,14.7%,0.2%[12.7 µM],-2.3,0.6%,-9.9%
Cc1cc(NS(=O)(=O)c2ccc(NC(=O)c3ccco3)cc2)nc(C)n1,-3.8%,19.8%,?,-1.0,0.2%,-0.6%
O=c1c2ccccc2[nH]c(=S)n1CCCN1CCN(c2ccccc2)CC1,-17.4%,7.1%,-21.9%,-5.1,0.0%,13.7%
Cc1ccccc1-c1cncnc1NCCN1CCOCC1,.,-28.3%,.,.,.,?
Cc1cc(OCCN2CCC(Cc3ccccc3)CC2)ccc1[N+](=O)[O-],5.8%,-24.2%,39.8µM*,1.7,-2.9%,-0.2%
CSc1nc(=NC(C)=O)ss1,7.94µM*,4.47µM*,?,-0.7,-3.2%,?
COc1ccc(S(=O)(=O)Nc2cccc(-c3ccc(N4CCCCCC4)nn3)c2)cc1F,.,.,-7.5%[59 µM],.,.,7.4%
Cc1ccccc1CN1C(=O)c2ccccc2S(=O)c2ccc(C(=O)NC3CCC(C)CC3)cc21 (stereo not given),.,.,-5.8%[59 µM],.,.,-9.0%
Cc1nc(N2CCOCC2)c2nc(-c3ccccc3)n(C(C)CN(C)C)c2n1 (stereo not given),.,15.4%,.,.,.,.
Cc1ccc2[nH]c(=O)c(CN(Cc3ccccc3)Cc3nnnn3Cc3ccccc3)cc2c1,.,.,.,.,.,-16.1%
Cc1ccccc1S(=O)(=O)N1C(c2ccc(Cl)cc2)CC=C(C(=O)O)C1c1cccc(Cl)c1 (stereo not given),26.7µM*,.,.,.,.,.
O=C(O)[C@H]1CCCN(CCC=C(c2ccccc2)c2ccccc2)C1,.,1.9%,.,.,.,.
COc1ccc(/C=C/C(=O)Nc2ccc(NC(C)=O)cc2)cc1S(=O)(=O)N1CCOCC1,29.9µM*,9.5%,-28.5%,-27.3,-3.8%,-15.1%
Cc1cc(C)c(NC(=O)c2cc3c(=O)n4ccccc4nc3n2C)c(C)c1,.,.,0.7%[59 µM],.,.,3.5%
FC(F)Oc1ccc(NC(=S)NCc2ccccc2)cc1,-15.3%,11.4%,40.1%[59 µM],-4.4,1.8%,-4.1%

# Screening data from PubChem.
